Rows were chosen to be rich in hits. Some 1.5% of all compounds tested hit in one or more screens of this group.
S1P4 antag – antagonists of human S1P4 receptor; 220,000 compounds, 0.26% hits; inhibition, % at 4.98 µM; S1P4-expressing cells, antagonist mode, reporter read-out; O95977; in the data active means inhibition above about 29%;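 further: 0% = wells stimulated with agonist and 100% = vehicle wells without agonist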
Insulin prom up – MIN6 insulin promoter up-regulation; MIN6 insulin promoter-GFP reporter, high-content imaging; hits give high values; z-score at 5 µM; 190,000 compounds, 0.3% hits; AID 1625;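 active means z-score above 3 at 5 µM with at least 500 cells counted in the well; inconclusive means wells under 500 cells, flagged as cytotoxic or low count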
Hsp70 activator – switches on Hsp70 transcription. 200,000 compounds, 0.04% hits. activation, % at 10 µM. HeLa Hsp70 promoter luciferase reporter, luminescence; scaled: vehicle 0, proteasome-inhibitor control 100%;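 active means activation above the mean across all tested compounds plus 3 SD, cutoff set per campaign, cut at about 5.5% in these data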;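 further: 100% = MG132 at 30 µM as the positive control and 0% = DMSO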
S1P3 antagonist – blocks the human S1P3 receptor; AID 485; inhibition, % at 4.98 µM; Q99500; CHO S1P3 NFAT-BLA reporter, FRET fluorescence, antagonist mode; 170,000 compounds, 0.27% hits;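 active means inhibition above the plate cutoff, the mean inhibition of test wells on that plate plus 3 SD, cut at about 28% in these data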;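 further: cells challenged with S1P at its EC80 of 0.8 µM; blue over green emission ratio from cleaved BLA substrate after 4 h stimulation; 0% = S1P-stimulated wells and 100% = unstimulated DMSO-only wells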
S1P4 ag – human S1P4 receptor agonism | activation, % at 4.98 µM | S1P4-expressing cell line, agonist reporter assay | 220,000 compounds, 0.35% hits | AID 1509 | O95977; in the data active means activation above about 11%;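 further: 0% = DMSO vehicle and 100% = reference agonist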
Insulin prom inh – TRM-6 insulin promoter activity inhibition; inhibition, % at 2 µM; TRM-6 cells (human fetal islet line), insulin promoter-eGFP reporter, imaging; reporter expression induced with tamoxifen; 130,000 compounds, 0.9% hits;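 active means inhibition above the mean plus 3 SD, with well images judged a real hit on visual review, cut at about 60% in these data, passing the limit was not always enough; inconclusive means inhibition over the cutoff but images rejected on review; inactive means inhibition not above the cutoff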
S1P4 agonist cf – confirmation of human S1P4 receptor agonists. shares compounds with S1P4 ag. S1P4 agonist cell-based reporter assay. activation, % at 4.98 µM. 740 compounds, 7% hits; in the data active means activation above about 12%;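 further: 0% = vehicle and 100% = full reference agonist response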
S1P1 ag – counter-screen for S1P4 agonists: agonists of human S1P1; shares compounds with S1P4 ag; S1P1 agonist cell-based assay, activation; activation, % at 4.98 µM; 740 compounds, 4% hits; AID 1563; in the data active means activation above about 21%;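 further: 0% = vehicle wells and 100% = reference agonist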
Target sequence (P21453 whole entry, looked up): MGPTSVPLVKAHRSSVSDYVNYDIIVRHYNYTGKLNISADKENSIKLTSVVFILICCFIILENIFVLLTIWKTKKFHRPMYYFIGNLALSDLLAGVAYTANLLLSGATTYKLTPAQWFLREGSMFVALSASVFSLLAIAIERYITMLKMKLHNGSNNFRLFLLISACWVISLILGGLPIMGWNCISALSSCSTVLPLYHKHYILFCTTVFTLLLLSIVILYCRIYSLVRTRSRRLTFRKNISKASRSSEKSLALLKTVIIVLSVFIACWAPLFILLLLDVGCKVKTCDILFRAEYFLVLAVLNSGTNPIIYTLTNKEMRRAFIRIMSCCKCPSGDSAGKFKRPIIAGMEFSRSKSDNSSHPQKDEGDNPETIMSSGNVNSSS
* = called active by the depositor; ? = inconclusive; · = no result given.

SMILES	S1P4 antag	Insulin prom up	Hsp70 activator	S1P3 antagonist	S1P4 ag	Insulin prom inh	S1P4 agonist cf	S1P1 ag
CS(=O)(=O)N1CCC(C(=O)Nc2ccccc2)CC1	4	0.52	0	·	2	3	·	·
O=c1cc(N2CCN(Cc3ccccc3)CC2)[nH]c(=O)n1Cc1ccc(F)cc1	-2	0.41	0	11	-2	-3	·	·
CC(C)/C=N/Nc1nc(-c2ccc(Br)cc2)cs1	8	-0.6	0	-33	34*	38	-2	12
O=C(NCc1ccccc1)C(c1ccc(F)cc1)N(Cc1ccco1)C(=O)c1ccccn1 (stereo not given)	-4	-0.89	0	·	40*	15	-3	-3
CCCCNC(=O)CCn1c(=O)c2ccccc2n(Cc2ccc(F)cc2)c1=O	-20	-0.08	0	5	15*	45	-2	1
CC1=Nc2ccc(C)c3nc(C)cc(c23)N1c1ccc(C)cc1	-25	·	0	·	1	·	·	·
CSCCC(N=C(NS(=O)(=O)c1ccccc1)c1ccccc1)C(=O)O (stereo not given)	0	-0.09	·	-2	1	·	·	·
Cc1ccc(C)c(N(CC(=O)NCCSCc2ccco2)S(C)(=O)=O)c1	-7	0.12	0	8	0	-82	·	·
Cc1cccc[n+]1CC(=O)/C=C1\N(C)c2ccccc2C1(C)C	-30	?	0	4	21*	·	-2	-1
O=C1NC(=O)/C(=C/c2cccc([N+](=O)[O-])c2)N1	-2	-0.29	·	-5	1	·	·	·
NC(=O)c1ccsc1NC(=O)C1CC1	·	0.1	·	-29	·	·	·	·
Cc1cc(C)c(N2C(=O)C3C4CC(=O)C(c5ccccc54)C3C2=O)c(C)c1 (stereo not given)	-11	0.41	·	1	2	·	·	·
COc1ccc(-c2nnn(CC(=O)N(CCCN3CCOCC3)C(C(=O)NC3CCCC3)c3ccco3)n2)cc1 (stereo not given)	-23	-0.14	0	-1	14*	·	-3	-9
Cc1ccccc1NC(=S)NC(=O)c1cncc(Br)c1	-11	-0.04	0	9	16*	26	-1	7
Cc1ccc(S(=O)(=O)/N=C2\CN(C)C(=O)N2C)cc1	-6	0.11	0	-5	16*	-14	-1	3
Cc1ccc(NC(=O)COC(=O)CN2C(=O)COc3ccccc32)cc1	-15	0.06	0	·	29*	17	-2	3
CSc1nsc(SCC(=O)N2CCCCC2)n1	-15	·	0	-3	-1	7	·	·
COc1cc(C(C)=O)ccc1OC(=O)c1cc2cccc(OC)c2oc1=O	0	-1.7	-1	-1	14*	43	-3	-5
Cc1ccccc1CC1(CO)CCCN(C(=O)c2cc(Cl)ccc2F)C1 (stereo not given)	4	-0.94	0	-1	26*	·	-2	3
CC(C)c1csc(CN2CCN(Cc3ccc(F)c(F)c3)C(CCO)C2)n1 (stereo not given)	-9	1.1	0	-2	42*	·	-2	-5
CC12c3ccccc3C(c3ccccc31)C1C(=O)N(Cc3cccnc3)C(=O)[C@H]12 (stereo not given in full)	-1	0.04	0	11	40*	·	-1	0
COc1cc(/C=N/Nc2ccc(Cl)cc2)ccc1OC(=O)c1cccs1	0	-0.85	0	12	0	-7	·	·
CCOC(=O)c1c(=O)n(O)c2ccc(C)cc2[n+]1[O-]	10	·	0	4	0	·	·	·
CC(C)CCOP(=O)(c1ccccc1)c1ccccc1	-21	-0.06	0	-7	58*	-60	-1	2
CCOC(=O)Cn1nc(C)c(NC(=O)COc2cccc(Cl)c2)c1C	-24	0.03	0	1	12*	0	-1	-2
SMILES	S1P4 antag	Insulin prom up	Hsp70 activator	S1P3 antagonist	S1P4 ag	Insulin prom inh	S1P4 agonist cf	S1P1 ag
C/C(=N/N=C1\SCC(=O)N1c1ccccc1)c1ccc(C)cc1	-3	-0.11	·	7	0	·	·	·
Cc1ccccc1-n1c(=O)[nH]c(=O)c2c(N)c(C(=O)c3ccc(Cl)cc3)sc21	-2	-1.1	0	-4	83*	-29	-2	-7
CCOC(=O)c1ccc(Nc2cnc3ccccc3n2)cc1	14	·	0	-15	-1	-15	·	·
COc1cc(-n2c(=O)c3ccccc3n(Cc3cccc(C)c3)c2=O)cc(OC)c1OC	0	0.47	0	-27	31*	44	2	-3
COc1cccc(NC(=O)CN2C(=O)NC(C)(CC(C)C)C2=O)c1 (stereo not given)	-8	0.3	0	-4	2	-2	·	·
Cc1cc(NC(=O)C2C3C(=O)N(Cc4ccc(Cl)cc4)C(C(=O)NCc4ccccc4)C34C=CC2(C)O4)no1 (stereo not given)	-15	0.35	0	·	18*	-3	-2	-6
CCOCCCNS(=O)(=O)c1ccc(NC(=O)N2c3ccccc3Sc3ccccc32)cc1	0	-0.68	0	·	34*	·	-3	-9
Cc1ccc(/C(=C\CN2CCCC2)c2ccccn2)cc1	·	-0.46	·	·	·	·	·	·
CCC(C(=O)OCC(=O)Nc1c(Cl)cccc1Cl)c1ccccc1 (stereo not given)	12	-0.06	0	-3	15*	-31	-1	-3
COc1ccc(N2CCN(C(=O)Cn3cnc4c(cnn4-c4ccc(C)cc4)c3=O)CC2)cc1	-5	-0.58	0	-13	-1	-42	·	·
Cc1ccc(CN(c2ccc(C(=O)NCC3CCCO3)cc2)S(C)(=O)=O)cc1 (stereo not given)	-9	·	0	-8	30*	15	-1	9
CCn1c(=O)c2cc(C(=O)N(C)c3ccccc3F)sc2c2ccccc21	-5	-0.73	·	14	21*	·	-2	-6
CCCNC(=O)Cn1nc([N+](=O)[O-])c([N+](=O)[O-])c1C	-12	1.4	0	0	14*	45	-2	4
CCC1CCCCN1c1nc2c(c(=O)n(C)c(=O)n2C)n1CCSc1nc2ccccc2o1 (stereo not given)	·	·	·	-17	·	·	·	·
Cc1cc(/C=C2\SC(=S)NC2=O)c(C)n1-c1ccccc1	-2	0.97	·	1	2	·	·	·
Cc1cccc(-n2c(=O)c(C#N)cc3c(=O)n4ccccc4nc32)c1	-12	-0.16	0	·	14*	32	17*	22*
O=C(C1CCC1)N1CCc2cc(S(=O)(=O)NC3CCCC3)ccc21	2	0.64	0	9	-1	6	·	·
Cc1ccc(/C=N/Nc2ccnc3cc(Cl)ccc23)c(C)c1	-10	-1.4	0	4	4	·	·	·
Cc1cc(NC(=O)CN2CCC(n3nnc4cc(C(F)(F)F)ccc43)CC2)no1	9	-0.51	-1	-3	-2	·	·	·
COCCCN1C(=O)c2ccc(C(=O)OCC(=O)NCCc3ccccc3)cc2C1=O	0	-0.04	0	-11	16*	·	-2	3

Assay outcomes (PubChem BioAssay)
